Data reported in PubChem BioAssay AID1850 (Southern Research Specialized Biocontainment Screening …, 2009).
Out of some 310,000 compounds screened, about 1,000 (0.32%) were called active. These entries were drawn from the full list. Results with a measured potency or affinity are listed apart. Values without a mark were called inactive. The rule behind the calls is not given here.

Test: Inhibition of PhoP regulon, Salmonella typhi GFP reporter cells, confirmation, 4 h (AID 1850);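 note: 0% = induced wells with vehicle and 100% = uninduced wells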
Details: Salmonella Typhi PhoP-promoter GFP reporter, fluorescence, at 50 µM, hits give high values

SMILES	inhibition [%]
CC(C)OCCCNc1ncnc2c1[nH]c1ccccc12	11.2
COc1ccc(CNc2ncnc3c2[nH]c2cc(OC)c(OC)cc23)cc1	3.65
CCOCCCNc1ncnc2c1[nH]c1ccccc12	0.37
O=c1c2[nH]c3ccccc3c2ncn1CCC1=CCCCC1	-7.17
OCCCNc1ncnc2c1[nH]c1ccccc12	2.26
OCCCCCNc1ncnc2ccccc12	2.05
CCN(CC)CCCNc1ncnc2ccccc12	0.53
COCCNc1ncnc2c1[nH]c1ccccc12	8.5
COc1cc([N+](=O)[O-])cc(/C=N/NC(=O)c2cc(-c3ccccc3)nc3ccccc23)c1O	-2.11
O=C(CCC(=O)c1ccc(F)cc1)NC1CCCN(Cc2ccccc2F)C1 (stereo not drawn)	-3.89
O=C(c1cc(Br)ccc1Cl)N1CCCC1	6
Cc1ccc(NS(=O)(=O)c2ccc(C(=O)NCC(c3ccco3)N(C)C)cc2)cc1 (stereo not drawn)	-2.21
CCOC(=O)C1=C(O)c2ccccc2C(=O)/C1=C\c1ccc(CC)cc1	-9.78
CCCc1ccc(/C=C2\C(=O)c3ccccc3C(O)=C2C(=O)OCC)cc1	-2.52
Nc1ccc(C(=O)Oc2ccc([N+](=O)[O-])cc2)c(O)c1	-25
N#CCC(=O)Nc1ccc(C(=O)OCC(=O)Nc2ccccc2Sc2ccccc2)cc1	-5.37
Cc1ccccc1OCC(O)CN1CCN(c2ccc(Cl)cc2)CC1 (stereo not drawn)	6.16
CNNC(=S)Nc1cccc(C(F)(F)F)c1	6.82
Nc1ccc2c(c1)N1CCN=C1S2	-12.9
O=C(CC1SC2=NCCN2C1=O)Nc1ccc(Cl)cc1 (stereo not drawn)	-0.31
Cc1ccc(O)c(-c2cc(C(F)(F)C(F)F)[nH]n2)c1	-3.16
FC(F)C(F)(F)c1cc(-c2ccccc2)n[nH]1	5.29
O=c1nc(-c2ccccc2)n(-c2ccc(Cl)cc2)[nH]1	-11
Cc1ccc(OCCC(=O)Nc2ccc(S(=O)(=O)Nc3cc(C)nc(C)n3)cc2)cc1	-3.66
Cc1ccc(C(=O)N/N=C\c2cccs2)cn1	-3.85

SMILES	inhibition [%]
Cc1ccc(C(=O)N/N=C/c2ccc([N+](=O)[O-])s2)cc1	-14.9
Cn1c(SCC(=O)N/N=C/c2cc([N+](=O)[O-])ccc2O)nnc1-c1ccccc1	2.1
Cn1c(SCC(=O)N/N=C/c2ccc([N+](=O)[O-])s2)nnc1-c1ccccc1	17.5
COC(=O)N/N=C/c1ccc([N+](=O)[O-])s1	-3.8
Cc1cc(C(=O)N/N=C/c2ccc([N+](=O)[O-])s2)n[nH]1	21.5
O=C(N/N=C\c1ccc([N+](=O)[O-])s1)c1cncc(Br)c1	-10.5
O=C(N/N=C/c1ccc([N+](=O)[O-])s1)c1ccncc1	-1.03
O=C(Nc1ccc2c(c1)CCC2)c1ccc(Cl)nc1	8.38
COC/C=C/C1=CC2=CC(=O)C(C)(OC(=O)c3cnc4ccccc4n3)C(=O)C2=CN1c1cccc(C#N)c1 (stereo not drawn)	0.42
O=C(CSc1nccc(=O)[nH]1)N1CCOCC1	-10
CN(CCCCN1CCOCC1)Cc1nc(-c2ccc3c(c2)OCO3)no1	-10.5
CCn1cc(C(=O)c2cccs2)c2ccccc21	-0.847
O=C(CSc1nnc(SCc2ccccc2)s1)N/N=C/C=C/c1ccccc1[N+](=O)[O-]	8.59
CCn1cc(C(=O)N2CCN(c3ccccc3F)CC2)c(=O)c2ccc(C)nc21	-6.12
c1ccc(-c2cc(-c3ccncc3)nc3ccc4ccccc4c23)cc1	-9.12
Cc1ccc2nc(/C(C#N)=C/c3ccc(-c4cccc([N+](=O)[O-])c4)o3)[nH]c2c1	-10.4
N#C/C(=C\c1ccc([N+](=O)[O-])o1)c1nc2ccccc2[nH]1	7.25
COC(=O)c1[nH]c2cc(OC)ccc2c1NC(=O)c1ccc2c(c1)OCO2	-8.72
CCc1sc(C(=O)Nc2cccnc2)cc1Br	-8.13
CCc1cc(C(=O)Nc2ccc(OC)nc2)sc1C	4.89
COc1ccc(NC(=O)c2cccs2)cn1	2.51
O=C(Nc1cccnc1)c1ccc(Br)s1	12.6
O=S(=O)(c1ccc(-c2csc(-c3cccnc3)n2)cc1)N1CCCC1	0
Cc1cc(C)n(CC(O)Cn2cnc3c2c(=O)n(C)c(=O)n3C)n1 (stereo not drawn)	-7.83
CCN(CC(=O)NCc1ccc(Cl)cc1)C(=O)CSc1cccc(C(F)(F)F)c1	5.75

SMILES	inhibition [%]
COc1ccc(C2=NN(CN3C(=O)C(=O)c4ccccc43)C(c3ccc(OC)cc3)C2)cc1 (stereo not drawn)	-8.46
Cc1nc2c(C#N)cnn2c2c1CCN(Cc1ccccc1)N2C	0.51
Nc1cc(N2CCCCCC2)c2nonc2c1[N+](=O)[O-]	-0.89
Nc1ccc2nonc2c1[N+](=O)[O-]	-75.7
COCCn1c(=S)[nH]c2cc(C(=O)NCCCN3CCOCC3)ccc2c1=O	-1.91
O=C(NC1CCSC1=O)c1cccc(Cl)c1 (stereo not drawn)	3.01
CN1/C(=C\C=O)C(C)(C)c2ccccc21	1.84
CCN1/C(=C\C=C\C2=[N+](CC)c3ccccc3C2(C)C)C(C)(C)c2ccccc21	-46.5
O=C(Nc1cc2c3c(c1)CC(=O)N3CCC2)c1cccc(F)c1	6.53
O=C(c1ccc(F)cc1)c1ccc(N2CCCCC2)cc1	-11.2
CN(CC(=O)Nc1ccc(S(N)(=O)=O)cc1)c1ccccc1	14.4
Cc1ccccc1NC(=O)c1ccccc1O	4.26
CSc1ccccc1C(=O)Nc1cc(C)ccc1C	7.98
O=C(N/N=C/c1cc2ccccc2[nH]1)c1ccccc1Cl	12.6
O=[N+]([O-])c1cccc(-c2cc3ccccc3[nH]2)c1	-7.23
COc1ccc(N(CC(=O)N2CCN(c3cc(C)ccc3C)CC2)S(=O)(=O)c2c(C)noc2C)cc1	4.32
CCC(C)NC(=O)C1c2ccccc2C(=O)N(c2ccc(OC)cc2)C1c1ccc(OC)cc1 (stereo not drawn)	-3.48
O=C(N/N=C/c1cc(Br)c(O)c(Br)c1O)c1cccnc1	-12.7
O=C(N/N=C/c1cc2ccccc2nc1Cl)c1ccncc1	-3.32
O=C(N/N=C/c1cc(Br)c(O)c(Br)c1)c1cccnc1	19.1
Nc1nonc1-n1nnc(C(=O)N/N=C/c2ccc(Br)cc2)c1CSC1=NCCS1	6.84
O=C(N/N=C/c1ccccc1Cl)c1ccncc1	-2.44
O=C(N/N=C/c1cc2c(cc1Cl)OCO2)c1ccncc1	-3.87
Nc1nonc1-n1nnc(C(=O)N/N=C/c2c(Cl)cccc2Cl)c1CSC1=NCCS1	-8.07
O=C(N/N=C/c1ccc(O)cc1O)c1ccncc1	1.18

SMILES	inhibition [%]
COc1ccc(CNC(=O)CCNS(=O)(=O)c2ccc(Br)s2)cc1	-1.05
O=C(CN1C(=O)C2C3C=CC(C3)C2C1=O)Nc1nc(SCc2ccc(Cl)cc2)n[nH]1 (stereo not drawn)	3.67
O=C(O)COCC(=O)NC1CCN(Cc2ccccc2)CC1	-0.41
CC(CN1CCCCC1)OC(=O)c1ccccc1F (stereo not drawn)	-3.63
Cc1nn(C(C)C(=O)NC2CCC(C)CC2)c(=O)c2nn(-c3ccccc3)c(C)c12 (stereo not drawn)	-5.27
Cc1ccc(Cl)cc1NC(=O)C1CC(=O)Nc2ncnn21 (stereo not drawn)	-13
O=C(N/N=C/c1coc2ccc(Cl)cc2c1=O)c1ccncc1	-3.86
O=C(N/N=C/c1ccccc1O)NC12CC3CC(CC(C3)C1)C2	6.48
CNC(=S)N/N=C/c1cc(Br)cc(Br)c1O	6.75
Nc1nonc1C(=O)N/N=C/c1ccc(Br)o1	-7.75
O=C(N/N=C/c1ccc(Cl)cc1Cl)c1ccncc1	-12.1
Nc1nonc1C(=O)N/N=C/c1cc2c(cc1Br)OCO2	-18.8
O=C(C[n+]1ccccc1)N/N=C/c1cc(Br)cc(Br)c1O	1.91
O=C1NCCCC1C(=O)N/N=C/c1ccccc1O (stereo not drawn)	-6.72
CCOC(=O)C1CCCCN1Cc1cccc(OC)c1OC (stereo not drawn)	-6.91
CCC(=O)NC(=S)Nc1ccc(NC(=O)c2ccco2)c(OC)c1	-4.57
Cc1cc(=O)c(C(=O)O)nn1-c1cccc(C(F)(F)F)c1	3.22
Cc1[nH]n(-c2ccccc2)c(=O)c1/C=N/NC(=O)c1ccc(O)cc1O	4.8
Cc1ccc(C)c(CN2CCC(CNC(=O)CCc3nnc4ccc(N5CCCCC5)nn34)CC2)c1	-0.65
O=C(CSc1nnc(CNC(=O)c2cccs2)o1)Nc1cccc(Cl)c1	-8.62
O=C(CC1SC(N2CCCC2)=NC1=O)Nc1ccc(C(=O)N2CCN(c3cccc(Cl)c3)CC2)cc1 (stereo not drawn)	-3.88
Cc1ccc(S(=O)(=O)N[C@@H](CO)C(=O)N[C@@H](Cc2ccc(O)cc2)C(=O)O)cc1	3.35
Cc1ccc2c(c1)NC(=O)C(CC(=O)NCCCN1CCCCC1)O2 (stereo not drawn)	-5.47
